The list is not random: actives were taken first. Their share in the collection is about 1.2%.
PfHsp40 yeast: compounds rescuing yeast from Plasmodium falciparum HSP40 toxicity | growth rescue, % at 12.5 µM | S. cerevisiae expressing PfHsp40, growth rescue, ATP luminescence | 340,000 compounds, 0.68% hits | AID 504582; in the data active means growth rescue above about 28%, passing the limit was not always enough;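 further: yeast W303a lacking pdr1 and pdr3 grown in galactose medium; growth measured after three days at 30 °C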
TcdB inh: blocks C. difficile toxin B glycohydrolase activity. P18177. TcdB glycohydrolase enzymatic assay, plate reader. inhibition, % at 9.99 µM. 350,000 compounds, 0.24% hits; in the data active means inhibition above about 10%
BioA inh: BioA (M. tuberculosis) enzyme inhibition; purified M. tuberculosis BioA enzyme, plate reader; inhibition, % at 9.99 µM; 360,000 compounds, 0.096% hits; in the data active means inhibition above about 40%
Y pestis TopoI: inhibitors of Yersinia pestis topoisomerase I; Y. pestis Topo-I cleavage product accumulation, plate reader; activity, % at 10 µM; 360,000 compounds, 0.064% hits; in the data active means activity above about 50%, passing the limit was not always enough
PrP UTR inh: inhibition of PrP 5' UTR reporter expression | cell-based PrP 5' UTR mRNA reporter, plate reader | inhibition, % (no concentration beside the values) | 340,000 compounds, 0.35% hits; in the data active means inhibition above about 52%
FadD28 binding: M. tuberculosis FadD28 bisubstrate binding inhibition; FadD28 bisubstrate probe binding, fluorescence polarization; inhibition, % at 12.5 µM; 360,000 compounds, 0.22% hits; AID 588549; in the data active means inhibition above about 8.5%, passing the limit was not always enough
Hits are given with their value; – = inactive; · = not tested or not shown.

SMILES	PfHsp40 yeast	TcdB inh	BioA inh	Y pestis TopoI	PrP UTR inh	FadD28 binding
Cc1csc2nc(O)c(C(=O)NCCCc3ccccc3)c(=O)n12	289	–	·	–	–	–
Cc1nc(-c2cccc(NC(=O)COc3ccc(Cl)cc3)c2)cs1	56	–	–	–	–	–
C[C@H](CO)N1C[C@H](C)[C@@H](CN(C)C(=O)Nc2cccc3ccccc23)Oc2ccc(NC(=O)Nc3ccc4c(c3)OCO4)cc2C1=O	·	–	–	·	·	·
Cc1cc(C(=O)N/N=C/c2ccc(O)c(O)c2O)c(C)n1-c1ccccc1	87	–	·	–	–	–
CCCNC(=O)C[C@@H]1C[C@H]2c3cc(NS(=O)(=O)c4cccc(OC)c4)ccc3O[C@H]2[C@@H](CO)O1	·	–	–	·	·	·
O=C(COC(=O)c1cc(F)c(F)cc1Cl)NC1CC1	–	–	·	–	–	–
O=C(CCN1CCOCC1)N/N=C/c1cc(Br)cc(Br)c1O	39.9	–	–	–	–	–
C[C@]12C(=O)N(c3ccccc3)C(=O)N1[C@H]1c3ccccc3OC[C@@H]1[C@H]2c1ccccc1	98.0	–	–	–	–	–
CCCCCOc1ccc(C2C(C(=O)c3ccc(C)o3)=C(O)C(=O)N2c2cc(C)on2)cc1 (stereo not given)	–	–	–	88	–	–
CCNC(=O)C[C@@H]1CC[C@H]2[C@H](COc3ccc(NC(=O)c4cccc(C(F)(F)F)c4)cc3C(=O)N2C)O1	·	·	–	·	·	·
Cc1ccccc1OCC(=O)Nc1ccccc1N1CCCCC1	–	·	–	55	–	–
O=C(CSc1cccc2cccnc12)N/N=C/c1ccc(F)cc1	–	11	·	–	–	–
CO[C@H]1CN(C)C(=O)c2cc(NS(=O)(=O)c3cn(C)cn3)ccc2OC[C@H](C)N(CC2CC2)C[C@H]1C	·	–	–	·	·	·
COc1ccc(S(=O)(=O)NCc2ccco2)cc1C(=O)N1CCOCC1	–	–	–	–	–	–
O=C(NC(=S)Nc1cc([N+](=O)[O-])ccc1O)c1cccnc1	–	–	·	–	55	–
COC(=O)c1nnn(CC(=O)Nc2cccc(OC)c2)c1C(=O)OC	80	·	–	–	–	–
CC[C@@H](C(=O)[C@@H](C)[C@@H](O)[C@H](C)[C@@H]1O[C@@H]([C@@H](CC)C(=O)O)CC[C@@H]1C)[C@H]1O[C@]2(C=C[C@@H](O)[C@]3(CC[C@@](C)([C@H]4CC[C@](O)(CC)[C@H](C)O4)O3)O2)[C@H](C)C[C@@H]1C	220	–	–	–	–	–
COc1ccc(NC(=O)N(C)C[C@@H]2Oc3c(NS(=O)(=O)c4ccc(Cl)cc4)cccc3C(=O)N([C@@H](C)CO)C[C@@H]2C)cc1	·	–	–	·	·	·
C=CCC[C@@H](Cc1ccc(F)cc1)C(=O)OC[C@H](Cc1c[nH]c2ccccc12)NC(=O)[C@@H](CC=C)CC(=O)NCCO	33	–	–	–	–	–
COc1ccc(NC(=O)CC2Sc3ncnn3C2=O)cc1 (stereo not given)	–	–	–	–	–	–
Cc1nn(C)cc1-c1n[nH]c(=S)n1-c1ccc(F)cc1	–	10.4	·	–	–	–
Fc1ccc2nc3[nH]c4ccccc4c3nc2c1	47	·	–	–	–	–
O=c1c2ccccc2oc2cc(C#Cc3ccccn3)ccc12	–	–	–	–	–	–
CCc1ccc(CN(C)C(=O)c2cc(COc3cccc(C(F)(F)F)c3)on2)nc1	112	–	–	–	–	–
CCNC(=O)C[C@@H]1CC[C@H]2[C@H](COc3ccc(NC(C)=O)cc3C(=O)N2C)O1	·	10.5	–	·	·	·
SMILES	PfHsp40 yeast	TcdB inh	BioA inh	Y pestis TopoI	PrP UTR inh	FadD28 binding
COc1cc(/C=C2\SC(=S)N(NC(=O)c3ccncc3)C2=O)ccc1O	–	–	·	–	–	–
COc1ccc(-c2cn[nH]c2-c2ccc(O)cc2O)cc1	–	15	–	–	–	–
Cc1ccc(NC(=O)CN2C(=O)S/C(=C\c3cc(C)n(-c4cccc(C(=O)O)c4)c3C)C2=O)cc1	–	–	·	–	–	43
CC(=O)Oc1c(I)cc(I)cc1C(=O)Nc1ccc(Cl)cc1	216.8	–	–	–	–	–
Cc1cccc(C)c1NC(=O)COC(=O)c1ccc([N+](=O)[O-])o1	32	–	·	–	–	–
CCN(CC)c1ccc(/C=N/NC(=O)c2cccc(S(=O)(=O)N3CCOCC3)c2)c(O)c1	231	–	–	–	–	–
O=C(N[C@@H]1C=C[C@@H](CC(=O)N2CCCCC2)O[C@H]1CO)c1ccc2c(c1)OCO2	·	–	–	·	·	·
Cc1ccc(N2NC(=O)/C(=C/c3ccc(-c4ccc(Cl)c(C(=O)O)c4)o3)C2=O)cc1C	–	–	–	–	–	–
CC(C)NC(=O)N1C[C@H]2[C@@H](c3ccccc31)[C@H](CO)N2C(=O)NC(C)C	·	–	–	·	·	·
O=C(Nc1cc(F)ccc1F)N[C@H]1C=C[C@H](CC(=O)N2CCc3ccccc3C2)O[C@@H]1CO	·	–	–	·	·	·
COc1ccc(CNC(=S)Nc2ccc(OC)cc2)cc1	–	·	·	–	–	–
CCOC(=O)CC1C(=O)NCCN1C(=O)c1ccc(Cl)cc1 (stereo not given)	–	–	–	–	–	–
COCc1c(Br)c(C)nc(OCC(=O)N/N=C/c2ccc(C)o2)c1C#N	–	11	·	–	–	–
CCCC(=O)Nc1ccc2c(c1)C(=O)N(C)[C@H]1CC[C@@H](CC(=O)N3CCc4ccccc4C3)O[C@@H]1CO2	·	·	–	·	·	·
COc1ccc(CN2CCN(Cc3ccco3)CC2)cc1	–	–	–	–	–	–
CC(=O)Nc1ccc(-c2csc(N/N=C(/C)c3ccccc3)n2)cc1	89.9	–	·	–	–	–
O=C(N[C@@H]1CC[C@@H](CCn2cc(C3(O)CCCC3)nn2)O[C@H]1CO)C1CC1	·	–	–	·	·	·
CC(C)NC(=O)N(C)C[C@@H]1Oc2ccc(NS(=O)(=O)c3ccc(F)cc3)cc2CC(=O)N([C@H](C)CO)C[C@H]1C	·	–	–	·	·	·
COc1cccc(NC=C2C(=O)OC(C)(C)OC2=O)c1	–	·	–	–	–	–
C/C(CC(=O)Nc1ccccn1)=N\NC(=O)c1ccccc1O	234.2	–	–	–	–	–
COc1cccc(NC(=O)Cn2c(=O)oc3ccccc32)c1	–	–	·	–	–	39
C[C@@H]1CN([C@@H](C)CO)C(=O)c2cc(NC(=O)Nc3ccc(F)cc3)ccc2O[C@H]1CN(C)Cc1ccc(-c2ccccc2)cc1	·	–	–	·	·	·
Cc1ccc(-c2nnc3n2N=C(c2ccccc2Br)CS3)cc1	–	·	–	59	–	–
COc1ccc(-c2cc3cc(OC)c(OC)cc3cn2)cc1OC	–	–	·	–	–	–
Cc1noc(C)c1NC(=O)N(C)C[C@H]1OCCCC[C@H](C)Oc2ccc(NC(=O)Nc3ccc(F)cc3)cc2C(=O)N([C@@H](C)CO)C[C@@H]1C	·	–	–	·	·	·
S=c1nc[nH]c2c1sc1nc(-c3ccccc3)c3c(c12)CCCC3	–	–	·	–	–	15
CCn1nnnc1NCc1ccc(SC)cc1	38.6	–	–	–	–	–
Cc1nc(-c2ccc(S(=O)(=O)Nc3ccc(Br)cc3Cl)s2)cs1	26	–	–	–	–	–
COc1ccc(CN(C)C[C@@H]2Oc3ccc(NC(=O)Nc4c(C)noc4C)cc3C(=O)N([C@@H](C)CO)C[C@H]2C)cc1	·	–	–	·	·	·
Cc1[nH]nc(-c2ccc(O)cc2O)c1Oc1ccccc1	–	10.6	–	–	–	–
